Fam108B inh = Fam108B inhibition, counter-screen for RBBP9 inhibitors. recombinant Fam108B, FP-Rh probe fluorescence polarization. inhibition, % at 9.51 µM. 300,000 tested, 0.33% active;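 active = inhibition above the screen mean inhibition plus 3 SD, computed separately per campaign, cut at about 18% in these data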;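 also: inhibitors lower polarization as less probe binds the enzyme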
PREPL inhibitor = inhibits the human prolyl oligopeptidase-like enzyme. recombinant PREPL, fluorescence polarization activity-based probe. inhibition, % at 5.96 µM. 320,000 tested, 0.68% active. AID 2751; in the data active = inhibition above about 43%
Target sequence (Q4J6C6 whole entry, looked up): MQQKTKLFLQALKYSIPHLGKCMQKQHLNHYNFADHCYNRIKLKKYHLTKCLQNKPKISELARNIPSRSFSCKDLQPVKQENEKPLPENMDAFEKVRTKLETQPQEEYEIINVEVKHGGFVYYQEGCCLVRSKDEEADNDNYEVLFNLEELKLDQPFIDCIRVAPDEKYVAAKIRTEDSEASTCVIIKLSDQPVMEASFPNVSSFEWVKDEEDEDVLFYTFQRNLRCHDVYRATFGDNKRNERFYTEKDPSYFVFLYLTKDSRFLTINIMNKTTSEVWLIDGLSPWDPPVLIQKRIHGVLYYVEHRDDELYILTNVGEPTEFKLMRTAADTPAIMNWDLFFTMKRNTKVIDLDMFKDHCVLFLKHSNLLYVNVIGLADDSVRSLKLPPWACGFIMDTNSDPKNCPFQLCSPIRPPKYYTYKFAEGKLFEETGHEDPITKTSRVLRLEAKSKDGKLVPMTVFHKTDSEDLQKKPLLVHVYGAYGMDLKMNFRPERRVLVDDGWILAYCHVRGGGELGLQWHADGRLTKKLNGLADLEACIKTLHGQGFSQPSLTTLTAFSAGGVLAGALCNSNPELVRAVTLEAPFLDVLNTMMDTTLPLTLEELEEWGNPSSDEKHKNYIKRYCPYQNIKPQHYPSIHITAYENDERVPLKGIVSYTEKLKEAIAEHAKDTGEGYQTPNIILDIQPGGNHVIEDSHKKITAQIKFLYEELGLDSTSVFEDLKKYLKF
LYPLA2 inh = blocks human lysophospholipase 2, a PME1 counter-screen | recombinant LYPLA2, FP-Rh probe fluorescence polarization | AID 2177 | 320,000 tested, 0.38% active | O95372 | inhibition, % at 5.9 µM;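 active = inhibition above the screen-wide mean plus 3 SD, limit set per campaign, cut at about 26% in these data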
LYPLA1 inh = counter-screen for PME1 inhibitors: inhibitors of human LYPLA1 | inhibition, % at 5.9 µM | O75608 | 320,000 tested, 0.16% active | recombinant LYPLA1, FP-Rh probe fluorescence polarization;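 active = inhibition above the mean of all tested compounds plus 3 SD, set per campaign, cut at about 14% in these data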;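 also: inhibitors block serine hydrolase probe labeling of LYPLA1 so polarization falls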
GSTO1 counter = counter-screen for RBBP9 inhibitors: inhibitors of human GSTO1; P78417; recombinant GSTO1, activity-based probe fluorescence polarization; inhibition, % at 5.96 µM; 300,000 tested, 1.1% active; AID 1974;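 active = inhibition above the campaign mean inhibition plus 3 SD, cut at about 35% in these data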
PME-1 primary = blocks human protein phosphatase methylesterase 1 | Q9Y570 | recombinant PME-1, FP-Rh probe fluorescence polarization | inhibition, % at 5.9 µM | 320,000 tested, 0.53% active;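 active = inhibition above the campaign mean of all compounds plus 3 SD, cut at about 26% in these data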;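 also: competitive labeling of PME-1 active site by serine hydrolase directed probe; inhibitors block probe labeling so polarization falls and inhibition rises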
LYPLA2 confirm = counter-screen for PME1 inhibitors: confirmation of human LYPLA2 inhibitors. shares compounds with LYPLA2 inh. recombinant LYPLA2, FP-Rh probe fluorescence polarization. inhibition, % at 5.9 µM. 1,100 tested, 72% active;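 active = mean inhibition across replicates above the hit cutoff set in the primary screen, cut at about 26% in these data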;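 also: blocked labeling of the enzyme by serine hydrolase FP-Rh probe lowers polarization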
LYPLA2 ABPP = inhibitors of human LYPLA2. 150 tested, 30% active. inhibition, % at 20 µM. rhLYPLA2 in mouse brain proteome, gel ABPP FP-Rh. shares compounds with LYPLA2 inh;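 active = inhibition of LYPLA2 enzyme probe labeling above about 50%, limit read from the data; inactive = inhibition below that limit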;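 also: loss of FP-Rh probe labeling of the LYPLA2 gel band measured as band density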
Hits are given with their value; – = inactive; · = no result shown. An excerpt weighted towards active compounds, which were near 2% of everything screened.

SMILES	Fam108B inh	PREPL inhibitor	LYPLA2 inh	LYPLA1 inh	GSTO1 counter	PME-1 primary	LYPLA2 confirm	others
COc1ccc(-n2nc(C(=O)NCC(=O)N3CCN(c4ccc(F)cc4)CC3)c3ccccc3c2=O)c(OC)c1	–	–	57.8	–	–	–	61.7	LYPLA2 ABPP=–
CC(=O)N1c2ccc(S(=O)(=O)N3CCC(C(=O)N4CCN(c5ccc(Cl)cc5)CC4)CC3)cc2CC1C (centres undefined)	–	–	92	–	–	–	92	LYPLA2 ABPP=75
COC(=O)c1ccc(N2CCN(C)CC2)c(NC(=O)c2ccc(-c3ccc(Cl)cc3)o2)c1	–	–	–	–	–	–	·
O=C(CN1C(=O)CSc2ncccc21)Nc1cccc(Cl)c1	–	–	62	–	–	–	67	LYPLA2 ABPP=–
COc1cccc(N2CCN(C(=O)C3CCN(S(=O)(=O)c4ccc5c(c4)CC(C)N5C(C)=O)CC3)CC2)c1 (centres undefined)	–	–	40	–	–	–	49
Cn1cc(Br)c(C(=O)Nc2nccs2)n1	–	–	–	–	–	–	·
COc1ccc(-n2nc(C(=O)NCC(=O)N3CCCC3)c3ccccc3c2=O)c(OC)c1	–	–	–	–	–	–	·
Cc1cccc(NC(=O)CN2C(=O)S/C(=C\c3ccccn3)C2=O)c1	–	–	–	–	–	–	·
CCCCCC1CC(CC(=O)Nc2ccc([N+](=O)[O-])cc2)C(=O)O1 (centres undefined)	–	–	35.9	–	–	–	31.5
CCOc1ccccc1NC(=S)Nc1ccc(S(N)(=O)=O)cc1	–	–	–	–	–	–	·
Cc1cc(Cl)ccc1NC(=O)COC(=O)c1c(C)noc1C	·	–	–	–	·	–	·
Cc1ccc(S(=O)(=O)c2nnn3c2nc(N2CCOCC2)c2ccccc23)cc1C	–	–	–	–	–	–	·
O=C(CCN1C(=O)CSc2ccccc21)Nc1ccc(C(F)(F)F)cc1	·	–	–	–	·	–	·
O=C1CCCC(=NNC(=O)c2ccc(CN3c4cccc5cccc(c45)S3(=O)=O)cc2)C1	·	·	·	·	·	·	·	LYPLA2 ABPP=–
COc1ccc(CCNC(=S)N2CCC(C(=O)c3ccc(F)cc3)CC2)cc1OC	–	–	27	–	–	–	31
O=C(NC(=S)Nc1ccc(Cl)c(C(=O)O)c1)c1cccc(COc2ccccc2)c1	–	–	37	–	–	–	38
CC(C)N1CCc2c(sc(NC(=O)c3ccc(C(=O)c4ccccc4)cc3)c2C(N)=O)C1	–	–	26	–	–	–	31
O=Cc1cccc(Oc2ccc([N+](=O)[O-])cc2[N+](=O)[O-])c1	–	–	41.5	–	–	–	27.2
CC1(C)NC(=O)N(CC(=O)N2CCN(c3cccc(Cl)c3)CC2)C1=O	·	–	–	–	·	–	·
COC(=O)CNC(=O)c1sc2ncn(CC(=O)Nc3ccc(C)c(Cl)c3)c(=O)c2c1C	–	–	40	–	–	–	46
O=C(NC(=S)Nc1ccc(Cl)c(C(=O)O)c1)c1ccc(OCc2ccccc2)cc1	–	–	37	–	–	–	33
O=c1[nH][nH]c(=S)n1C1CCCCC1	–	–	–	–	–	–	·
COc1ccc(C(=O)NNC(=O)C2CCN(S(=O)(=O)c3ccc(C)cc3)CC2)cc1	–	–	–	–	–	–	·
O=C(CCNS(=O)(=O)c1cccs1)N1CCN(c2cccc(C(F)(F)F)c2)CC1	·	–	37	–	·	–	28
O=C(Cc1ccccc1)NCCn1ccc2ccccc21	–	–	–	–	–	–	·
SMILES	Fam108B inh	PREPL inhibitor	LYPLA2 inh	LYPLA1 inh	GSTO1 counter	PME-1 primary	LYPLA2 confirm	others
CCOc1ccccc1OCCCC(=O)N(CC)CC(=O)Nc1c(F)cccc1F	–	–	–	–	–	–	·
COC(=O)N/N=C/c1ccccc1OCCOc1ccc(OC)cc1	–	–	35.3	–	–	–	41.6
COc1ccc(N2CCN(Cc3nc(-c4ccccc4)no3)CC2)cc1	–	–	26.0	–	–	–	–
CCCCCCOc1ccc(OC(=O)c2ccncc2)cc1	–	–	47	–	–	–	56
CN(C)Cc1c(C(=O)N/N=C/c2cccs2)nnn1-c1nonc1N	–	–	–	–	–	–	·
CCOC(=O)c1c(C)n(CCOc2ccccc2)c2ccc(O)cc12	–	–	–	–	–	–	·
O=C(CN1CCN(c2ccccc2O)CC1)Nc1cccnc1Cl	–	–	–	–	–	–	·
O=C(c1ccc(OC2CCN(CCc3ccccc3)CC2)cc1)N1CCCC(CCCO)C1 (centres undefined)	–	–	65	–	–	–	51	LYPLA2 ABPP=–
COc1ccc(-c2noc(CN3CCN(c4ccccc4)CC3)n2)cc1	–	–	–	–	–	–	·
COc1ccccc1-c1nnc(C2CCN(S(=O)(=O)c3ccc([N+](=O)[O-])cc3)CC2)o1	–	–	75	–	–	–	72	LYPLA2 ABPP=58
O=C(CN1C(=O)COc2ccc(S(=O)(=O)N3CCCC3)cc21)Nc1cccc(F)c1	–	–	41	–	–	–	47
COC(=O)C1=C(C)OC(N)=C(C#N)C1c1ccc(OC)c(OC)c1OC (centres undefined)	–	–	–	–	–	–	·
Oc1c(Br)cc(Br)cc1/C=N/Nc1ccc(Cl)nn1	–	–	–	–	–	–	·
O=C(COc1ccc([N+](=O)[O-])cc1)N/N=C/c1cc([N+](=O)[O-])ccc1N1CCOCC1	–	–	35.1	–	–	–	29.8
CC(=O)Nc1ccc(N2CCN(c3ccc(F)cc3)CC2)cc1	–	–	–	–	–	–	·
N=c1oc2cc(O)ccc2cc1C(=O)Nc1ccccn1	–	–	–	–	–	–	·
Cc1ccc(-c2noc(CCC(=O)N3CCN(c4cccc(C(F)(F)F)c4)CC3)n2)cc1	–	–	42	–	–	–	38
CCC1Oc2ccc(C)cc2N(CC(=O)NCc2cccs2)C1=O (centres undefined)	–	–	–	–	–	–	·
CC(=O)N1CCN(C(=O)c2ccc3c(c2)S(=O)(=O)c2ccccc2C3=O)CC1	–	–	31.8	–	–	–	31.8
Cc1ccc(Oc2ccc3c(c2)C(=O)N(c2ccc(S(=O)(=O)Nc4nccs4)cc2)C3=O)cc1	–	–	63	–	–	–	54	LYPLA2 ABPP=53
CC12CCC(c3c(C(=O)O)nn(-c4ccc(F)cc4)c31)C2(C)C (centres undefined)	–	–	–	–	–	–	·
